From PubChem BioAssay (NCI)
Values joined by “and” are separate entries in the source; they are usually repeats but may differ in a detail not shown here. Identical values can stand only once. This is part of a sample that, as a whole, favours compounds with a hit. Of some 83,000 tested, about 20% had one in any assay.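 Plates (96-well) were seeded with cells, treated with compound at one concentration, and incubated for 48 hours before percent growth was determined.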 Active and inactive are the calls of the source. The calls were made as follows: active = growth percent below 10; inactive = the rest.

Test system: MDA-MB-468 breast
Assay: NCI-60 one-dose screen, 48 h (100 = growth as untreated, 0 = no growth, -100 = all killed)
Details: 10 µM unless noted

Compound	growth
COC(=O)C(Cc1ccccc1)NC(=O)c1ccc(NC(=O)c2[nH]c(C)c(Cl)c2Cl)c(OC(C)C)c1 (stereo unspecified)	96.8% (inactive)
CCn1cc(C(=O)O)c(=O)c2cnc(N3CCCC3)nc21	99.2% (inactive)
C=C1C(=O)O[C@H]2[C@H]1CC/C(COC(=O)CCCc1c[nH]c3ccccc13)=C\CC[C@@]1(C)O[C@@H]21	23.1% (inactive)
CCCNc1nc2ccccc2c2c(=O)c3cccc(Cl)c3sc12	36.2% (inactive)
Cc1ccc(NS(=O)(=O)c2ccccc2)c(NS(=O)(=O)c2ccccc2)c1	104% (inactive)
COc1nc(/C=C\Nc2ccc3c(c2)OCCOCCOCCOCCO3)nc(OC)n1	108% (inactive)
Cc1ccc(Nc2nc(N)c3ccccc3n2)cc1Cl	48% (inactive)
Cc1nc2c(c(N3CCCc4ccccc43)n1)CCC2	8.12% (active)
C/C(=N/N)c1nnn(-c2ccc(Br)cc2)c1C	94.8% (inactive)
NC(N)=NC(N)=Nc1cc2ccccc2c2ccccc12	-14.2% (active)
Fc1ccc(-c2cc3nc(C(Cl)Cl)nc(-c4ccc(F)cc4)n3n2)cc1	-63.6% (active)
O=C(Nc1ccc(-n2cc(-c3ccncc3)c(-c3ccc(Cl)c(O)c3)n2)cc1)Nc1cc(C(F)(F)F)cc(C(F)(F)F)c1	13.9% (inactive)
CCNC(=O)Oc1ccc(/C(=C(/C)c2ccccc2)c2ccc(OCCN3CCCCCC3)cc2)cc1	-16.9% (active)
CC(C)[C@@H]1NC(=O)[C@]2(C)CSC(=N2)c2ccnc(c2)CNC(=O)C[C@@H](/C=C/CCS)OC1=O	42.7% (inactive)
CC(=O)c1nc2ccccc2n1CCn1cc(CC(N)C(=O)O)c2ccccc21 (stereo unspecified)	118% (inactive)
CC(=O)c1cc(C(=O)c2ccc3c(c2)Sc2ccccc2N3)c2cc(C)ccn12	-3.41% (active)
CN1CCN(c2ccc(Nc3nc(NCCNS(=O)(=O)c4ccc(Cl)cc4)c4sccc4n3)cc2)CC1	93% (inactive)
Cc1cc(N(CCCNc2ccnc3cc(Cl)ccc23)Cc2ccco2)nc(N2CCN(C)CC2)n1	73.7% (inactive)

Compound	growth
C=CCn1c(SCC(=O)Nc2ccc(C(=O)/C=C/c3ccc(Cl)cc3)cc2)nnc1-c1ccc(Cl)c(Cl)c1	81.5% (inactive)
COC(=O)C1C2CC3c4[nH]c5cc(OC)ccc5c4CCN3CC2CC(OC2CCCCO2)C1OC (stereo unspecified)	95.5% (inactive)
CCOc1ccc(N2C(N)=NC(N)=NC2(C)C)cc1	-0.227% (active) and 56.3% (inactive)
COc1cc2nc(Nc3ccc(F)cc3)nc(N)c2cc1OC	83.4% (inactive)
COc1ccc(-c2nnc(N3CCN(C(=O)CN4CCN(c5ccc(Cl)cc5)CC4)CC3)nc2-c2ccc(OC)cc2)cc1	74% (inactive)
Cc1cccc(N=Cc2ccccc2O)c1C	103% (inactive)
Cc1nc2ccccc2c(/C=C/c2ccc(F)cc2)c1C(=O)/C=C/c1ccccc1	17% (inactive)
Cn1c2nc3ccccc3c-2nc2ccccc21	75.4% (inactive)
COc1ccc(/C(=C\c2ccc3c(c2)OCO3)C(=O)Nc2nc3ccccc3s2)cc1OC	90.5% (inactive)
CCN(CC)CCCNc1ccc(C)c2sc3ccccc3c(=O)c12	-34.8% (active)
COc1ccc2nc3cc(Cl)ccc3c(NCCCCCN3CCCCC3)c2c1	-53.3% (active)
[Ag].[Ag].[NH-]S(=O)(=O)c1ccc(N=Nc2cc(N=Nc3ccc(S([NH-])(=O)=O)cc3)c3c(NC(=O)C(Cl)Cl)cccc3c2OC(=O)C(Cl)Cl)cc1.[c-]1nccs1.[c-]1nccs1	61.4% (inactive)
Cc1cc(=O)n2nc(-c3c[nH]c4ccccc34)sc2n1	88.8% (inactive)
COC12C=C/C(=C(/C(=O)OCc3csc(SC)n3)C(=O)CCCCCCCCC3(OC)C=C/C(=C(/C(=O)OCc4cnc(SC)s4)C(=O)CCCCCCCC1)O3)O2 (stereo unspecified)	29.5% (inactive)
O=C(/C=C/c1cc2ccccc2[nH]c1=O)c1ccc(Cl)cc1	15.4% (inactive)
CN1CCN(Cc2ccc(NC(=O)c3cncc(C#Cc4cnc(N)c5ccc(C#N)cc45)c3)cc2C(F)(F)F)CC1	-58.4% (active)
COc1ccc(NC(=O)c2ccc(Nc3ncnc4c3cnn4-c3cccc(F)c3)cc2)cc1	100% (inactive)
O=C1c2cc3c(cc2-c2c1c1ccc(Cl)cc1c(=O)n2CCCn1ccnc1)OCO3	-47.9% (active)
